Drawing on the supplement of paper PMC6555819, this text covers PBM binding z-score for seven sequences.

Assay in all cases: PBM binding z-score (relative to random genomic background probes); higher = stronger binding; sequences stand for … in GC…GCGATTGACAGCGTAGAATGAAGG
Assay [1] relates to FXR:RXRa (NR concentration 270 nM, RXRa partner concentration 90 nM). In outline:
(§1)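 Regression normalization was applied to scanned fluorescence from custom Agilent 4×180K protein-binding microarrays. Before scanning, arrays were incubated 1 h with ligand-free nuclear receptor dimers, and binding was detected with antibodies against each partner (one per run). Binding z-scores use the random background probes as reference.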

The test system of assay [2] is LXRa:RXRa (NR concentration 270 nM, RXRa partner concentration 90 nM). A digest of the protocol:
as §1

The test system of assay [3] is LXRa homodimer (NR concentration 270 nM). A digest of the protocol:
as §1

The subject of assay [4] is LXRb:RXRa (NR concentration 270 nM, RXRa partner concentration 90 nM). In outline:
as §1

For assay [5], the system named is LXRb homodimer (NR concentration 270 nM). In outline: as §1
For assay [6], the system named is PPARa:RXRa (NR concentration 270 nM, RXRa partner concentration 90 nM). In outline: as §1
Assay [7] deals with PPARg:RXRa (NR concentration 180 nM, RXRa partner concentration 90 nM). A digest of the protocol: as §1
The test system of assay [8] is PPARg:RXRa 270nM:90nM, anti-RXR (NR concentration 270 nM, RXRa partner concentration 90 nM). A digest of the protocol:
as §1

The subject of assay [9] is PPARg:RXRa 30nM:10nM, anti-RXR (NR concentration 30 nM, RXRa partner concentration 10 nM). A digest of the protocol: as §1
The test system of assay [10] is PPARg:RXRa 90nM:30nM, anti-RXR (NR concentration 90 nM, RXRa partner concentration 30 nM). In outline:
as §1

For assay [11], the system named is PPARg:RXRa DBDmut IVT, anti-RXR (DBD mutation: RXRa K156A/R161A, NR concentration 270 nM, RXRa partner concentration 90 nM). A digest of the protocol: as §1
In assay [12] the test system is PPARg:RXRa IVT, anti-PPARg (NR concentration 270 nM, RXRa partner concentration 90 nM). In outline:
as §1

In assay [13] the test system is PPARg DBDmut:RXRa IVT, anti-PPARg (DBD mutation: PPARg1 K132A/R137A, NR concentration 270 nM, RXRa partner concentration 90 nM). In outline:
as §1

Assay [14] deals with PPARg DBDmut IVT, anti-PPARg (DBD mutation: PPARg1 K132A/R137A, NR concentration 270 nM). In outline:
as §1

Assay [15] deals with PPARg homodimer (NR concentration 180 nM). A digest of the protocol: as §1
Assay [16] has as its system PXR:RXRa (NR concentration 270 nM, RXRa partner concentration 90 nM). In outline: as §1
Assay [17] relates to PXR homodimer (NR concentration 270 nM). In outline: as §1
Assay [18] concerns RARa:RXR (NR concentration 270 nM, RXRa partner concentration 90 nM). In outline: as §1
The test system of assay [19] is RARa homodimer (NR concentration 270 nM). In outline:
as §1

For assay [20], the system named is RARb:RXRa (NR concentration 270 nM, RXRa partner concentration 90 nM). A digest of the protocol:
as §1

With TCTGCTAGGGCAGTTGGTCAGCTAACGAGCTGCC, the PBM binding z-score was -0.253 in assay [1]; -0.634 in assay [2]; -0.708 in assay [3]; -0.857 in [4]; -0.624 in assay [5]; -0.359 in assay [6]. Further, the PBM binding z-score is -0.953 in assay [7]; 0.135 in assay [8]; 0.729 in assay [9]; 0.414 in assay [10]; 1.38 in [11]; 0.996 in [12]. For the same sequence, the PBM binding z-score was -0.206 in assay [13]; -0.384 in assay [14]; -0.702 in [15]; -0.671 in [16]; -0.958 in assay [17]; -0.138 in assay [18]. For the same sequence, the PBM binding z-score in [19] is -1.3; in assay [20], 1.14.
As for ATCTCTAGGTAAAGTTCGGTGAAAGATCGATAGA, the PBM binding z-score in assay [1] is 0.889; in [2], 1.94; in assay [3], 0.491; in assay [4] it was 0.602; in [5], 0.935; in [6], 1.22. Moreover, the PBM binding z-score in assay [7] came to 1.55; in assay [8], 2.48; in assay [9], 1.27; in [10], 2.34; in assay [11] it was 2.6; in [12], 2.15. The PBM binding z-score was 1.46 in [13]; 1.56 in assay [14]; 0.996 in assay [15]; 0.633 in [16]; 0.941 in assay [17]; 0.644 in [18]. Besides, the values for the PBM binding z-score in assay [19] and in assay [20] were 1.22 and 0.896, respectively.
In the case of CCGACTGGGGCAGAAAGGTTCCCATACCATCCGG, the PBM binding z-score in [1] was -0.722; in assay [2], -0.705; in [3], -0.526; in [4] it was -0.996; in assay [5], -1.27; in [6], -0.271. For the same sequence, the PBM binding z-score in [7] was 0.412; in assay [8] it was 0.198; in assay [9], -0.842; in assay [10] it was -0.499; in assay [11], 1.45; in [12], 0.893. Also, the PBM binding z-score was -0.887 in assay [13]; -1.78 in assay [14]; -0.509 in assay [15]; -0.725 in assay [16]; -0.638 in assay [17]; -0.53 in [18]. The PBM binding z-score in assay [19] was -0.395; in assay [20], 0.328.
Consider TATACAGAGTCAAAGGCCAGAGTACGAATGTCGA, for which the PBM binding z-score was determined as 0.1 in [1]; 0.487 in assay [2]; 0.0394 in [3]; 0.0721 in assay [4]; 0.0425 in [5]; 1.1 in assay [6]. The PBM binding z-score in assay [7] is 2.17; in assay [8], 2.98; in assay [9], 1.53; in assay [10] it was 2.73; in [11] it was -0.677; in assay [12], 0.809. In addition, the PBM binding z-score in assay [13] is 0.657; in assay [14], 0.798; in assay [15] it was 0.172; in assay [16], 0.3; in assay [17], 0.152; in assay [18], 0.733. Further, the PBM binding z-score in assay [19] is -0.267; in [20], 1.19.
As for CCTAGCAGGCCAATCTGGGTCACTGAAGGCTTGA, the PBM binding z-score in [1] was 1.19; in [2], 1.16; in assay [3], -0.588; in assay [4] it was 0.364; in assay [5] it was -1.38; in [6], 3.01. Besides, the PBM binding z-score turned out to be 1.75 in [7]; 2.55 in assay [8]; 0.263 in assay [9]; 1.81 in assay [10]; 4.44 in assay [11]; 5.17 in assay [12]. Also, the PBM binding z-score was 0.524 in assay [13]; 0.356 in assay [14]; 0.812 in assay [15]; 0.783 in assay [16]; -0.752 in [17]; 1.67 in assay [18]. The PBM binding z-score in [19] is -0.428; in assay [20] it was 1.64.
Turning to ACTAGATGGTCAGCTGAGGTCACACACAATTCGG, the PBM binding z-score amounted to 4.73 in assay [1]; 3.89 in assay [2]; 2.33 in [3]; 3.48 in assay [4]; 0.584 in assay [5]; 3.6 in assay [6]. The PBM binding z-score in assay [7] amounted to 1.95; in assay [8], 2.13; in assay [9], 0.736; in assay [10], 1.61; in [11] it was 0.982; in assay [12] it was 2.14. The PBM binding z-score was 1.06 in assay [13]; 0.428 in assay [14]; 2.89 in [15]; 5.58 in assay [16]; 1.53 in assay [17]; 4.43 in [18]. Further, the PBM binding z-score in assay [19] was determined as 1.34; in assay [20], 3.75.
As for TTACCAAGGTGAGCTGAGGTAGTTGATCCAACTC, the PBM binding z-score is -0.711 in assay [1]; -0.48 in assay [2]; -0.742 in assay [3]; -0.743 in [4]; -1.03 in assay [5]; 0.16 in [6]. For the same sequence, the PBM binding z-score in [7] was -0.149; in [8] it was -0.0423; in assay [9] it was -0.136; in assay [10], -0.391; in assay [11] it was 0.816; in assay [12] it was 1.21. Further, the PBM binding z-score was 0.143 in assay [13]; -0.469 in [14]; -1.15 in assay [15]; 0.018 in [16]; -0.878 in assay [17]; 1.14 in assay [18]. The PBM binding z-score in [19] was -0.894; in assay [20] it was 0.883.
